Screening results (PubChem)
An excerpt weighted towards active compounds, which were near 3.1% of everything screened.
TR SRC2 fluor cs: alters Texas Red total fluorescence, flagging assay interference | AID 1479 | Potency, µM (titrated, usually from 106 µM), for the others: top-dose fluorescence change, negative = quenching | 280,000 compounds, 0.29% hits | TRb/SRC2 Texas Red total fluorescence interference; active = well fitted curve in either direction with a large enough effect; inconclusive = small, poorly fitted or top-dose-only effect
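Flags fluorescent or light-absorbing compounds by total fluorescence, S + 2P, at 555 nm excitation and 632 nm emission. Mixture: 20 nM Texas Red SRC2 peptide, 0.6 uM human TRb LBD, 1 uM T3, 5% DMSO; compound exposure 5 h at ambient temperature.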
TRb-SRC2 inh: disrupts binding of human TR beta to SRC2; 280,000 compounds, 0.065% hits; TRbeta-SRC2 peptide binding, fluorescence polarization; receptor liganded with 1 µM T3; Potency, µM (highest dose often 106 µM), for inactives: at the top dose activity change, negative = inhibition, usual class: inhibitors; P10828;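 also: plate controls were bound peptide for no effect and peptide without receptor for full effect; nearly all actives have a fitted effect of over 50% in size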
Target sequence (P10828 whole entry, looked up): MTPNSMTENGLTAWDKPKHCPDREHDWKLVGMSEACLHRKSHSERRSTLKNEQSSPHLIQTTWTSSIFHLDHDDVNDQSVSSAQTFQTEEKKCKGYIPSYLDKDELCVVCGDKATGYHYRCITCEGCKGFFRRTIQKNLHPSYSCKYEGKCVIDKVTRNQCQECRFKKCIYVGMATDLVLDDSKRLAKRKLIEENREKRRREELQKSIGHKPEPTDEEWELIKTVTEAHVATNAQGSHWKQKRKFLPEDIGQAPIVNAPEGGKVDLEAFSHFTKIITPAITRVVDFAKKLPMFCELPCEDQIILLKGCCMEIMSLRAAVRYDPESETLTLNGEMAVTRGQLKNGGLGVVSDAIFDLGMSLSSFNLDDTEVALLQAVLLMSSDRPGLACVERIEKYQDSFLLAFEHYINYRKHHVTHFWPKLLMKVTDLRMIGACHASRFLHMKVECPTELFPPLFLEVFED
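Read-out is fluorescence polarization (555 nm excitation, 632 nm emission) of a Texas Red SRC2 coactivator peptide; loss of signal reflects blocked binding to human TRb ligand-binding domain in the presence of 1 uM T3.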
Tau fluor cs: counter-screen for tau fibril formation inhibitors; tau K18 P301L Alexa594 fluorescence, heparin fibrillization; Potency, µM (series often up to 57.7 µM), for the others: top-dose activity change, negative = decrease; 280,000 compounds, 0.93% hits; also: nearly all actives have a fitted effect of over 55% in size
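Human K18 P301L tau (15 uM unlabeled plus 0.24 uM Alexa 594-labeled, final) in 100 mM sodium acetate pH 7 was mixed with compound and 20 uM heparin and incubated 6 hr at 37 C.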
Tau fibril FP: inhibitors of human tau fibril formation; P10636; K18 P301L tau heparin fibrillization, Alexa594 FP, 6 h; Potency, µM (doses to about 57.7 µM), without a hit: at the top dose activity, negative = inhibition, most hits filed as inhibitors; 280,000 compounds, 0.39% hits; AID 1468; also: nearly all actives have a fitted effect of over 55% in size
Target sequence (P10636 561-689 P618L limits assumed): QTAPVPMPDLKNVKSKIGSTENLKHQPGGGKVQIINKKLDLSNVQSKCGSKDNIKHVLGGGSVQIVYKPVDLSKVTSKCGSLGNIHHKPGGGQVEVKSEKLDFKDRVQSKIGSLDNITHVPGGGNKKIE
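Recombinant K18 P301L […], labeled with Alexa 594 at 0.24 uM over 15 uM unlabeled; heparin inducer 20 uM final; 37 C, 6 hr; FP endpoint.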
Tau ThT inhib: tau fibrillization inhibition (ThT binding); P10636; 270,000 compounds, 2.1% hits; recombinant tau K18 P301L, heparin-induced fibrillization, ThT fluorescence; Potency, µM (top dose mostly 57.4 µM), for the others: at the highest dose activity, negative = inhibition, most hits filed as inhibitors; also: nearly all actives have a fitted effect of over 55% in size
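ThT emission at 510 nm, taken 1 hr after adding 30 uM dye, quantifies aggregates formed when 20 uM heparin acts on human tau K18 P301L for 6 hr at 37 C.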
* marks the source's active call; other numbers are inactive results; ? = inconclusive; . = not tested or not shown; [ ] = another dose, or the depositor's remark. Unless noted, calls follow the shape of the dose curve; as a rule, active = well fitted curve in the direction sought with a large enough effect; inconclusive = small, poorly fitted or top-dose-only effect, or another doubt; inactive = no such curve, though single readings can be large; an effect the other way counts as inactive or inconclusive. Unless noted, % is scaled to controls: 0 for no effect and ±100 for the full control effect; potency is read from the fitted curve at half-maximal effect.

SMILES | TR SRC2 fluor cs | TRb-SRC2 inh | Tau fluor cs | Tau fibril FP | Tau ThT inhib
CCCCCCCCCC[N+](C)(C)Cc1ccccc1 | -1%[201 µM] | 4%[201 µM] | . | . | .
O=C(Nc1cccc(-c2nc3cccnc3s2)c1)c1cccc(Br)c1 | -1% | 1% | -30% | 4% | ?
N#C/C(=C\Nc1ccccc1O)c1nc2ccccc2o1 | 3% | 0% | 18µM*[quencher] | ? | ?
COc1ccc(OCC(=O)Nc2cc(-c3cccc(Cl)c3)nn2-c2ccccc2)cc1 | -1% | -7% | -11% | -7% | 5%
CCOc1cc(C2C(C#N)=C(N)SC(N)=C2C#N)ccc1OCCN1CCOCC1 | 5% | 18% | -29% | ? | 25µM*
CCC(=O)Nc1nc(-c2ccc3c(c2)OCCO3)cs1 | -1% | 3% | -8% | 8% | ?
CC(C)Cc1ccc(C(C)C(=O)OCC(=O)c2c[nH]c3ccccc23)cc1 (stereo unspecified) | 2% | 0% | ? | 22µM* | -14%
Cc1ccc2c(c1)C(=O)OC2=O | 2%[201 µM] | 13%[201 µM] | . | . | .
CCC(Sc1nc2ncccc2[nH]1)C(=O)Nc1cccc(OC)c1 (stereo unspecified) | 5% | 3% | -13% | -3% | -5%
COc1cc(N=Nc2c(O)c3ccccc3[nH]c2=O)c(OC)cc1N=Nc1ccccc1 | -6% | -13% | ? | -12% | 7.1µM*
Cc1ccc2nc(-c3ccc(Cl)c(NC(=O)c4cccc([N+](=O)[O-])c4C)c3)oc2c1 | 16µM*[quencher] | -2% | -17% | -14% | -12%
CC1(C)c2ccccc2N2CC(=O)N(CC(N)=O)C21C (stereo unspecified) | 50µM*[fluorescent] | ? | 32µM*[fluorescent] | ? | ?
CN1CCN(C2=Nc3cc(F)ccc3Cc3ccccc32)CC1 | 1% | 2% | -3% | -4% | 3%
COc1ccc(C2CC(c3ccccc3)=NN2c2ccc(/C=N/NC(=O)c3ccncc3)cc2)cc1 (stereo unspecified) | -3% | 1% | 13µM*[quencher] | ? | ?
CCOc1ccccc1CNC(=O)C1CCN(C(=O)N2CCOc3ccc(Cl)cc32)CC1 | -34% | 1% | ? | ? | 32µM*
N#Cc1ccccc1Sc1ccccc1N | -5% | -4% | -3% | 5% | 8%
Cc1ccccc1Cn1c(CN2CCC(C(=O)NCc3cccnc3)CC2)cc2ccccc21 | 2% | -1% | -12% | -1% | -11%
CC1CCc2c(sc3nc(-c4cc5ccccc5oc4=O)nc(Cl)c23)C1 (stereo unspecified) | 32µM*[quencher] | -29%[53 µM] | -14% | 8% | ?
COc1cc(CN(C(=O)c2ccc(OC(C)C)cc2)C2CCS(=O)(=O)C2)cc(OC)c1OC (stereo unspecified) | 1259µM*[quencher] | -8% | -30% | -5% | ?
O=C1NC(=O)/C(=C\c2ccc(Sc3ccc(Cl)cc3)o2)N1 | -4% | 0% | -13% | -2% | -15%
CCOC(=O)C1=C(CN2CCN(c3cc(C)ccc3C)CC2)NC(=O)NC1c1ccc(Cl)cc1 (stereo unspecified) | -3% | 0% | -22% | -7% | -14%
COc1ccc(C(=O)Nc2ccc3nc4c(c(Nc5ccccc5OC)c3c2)CCCC4)c(OC)c1 | -2% | -10% | ? | -7% | 18µM*
COc1cccc(/C=N/N2C(=O)CSC2=S)c1O | 0% | -3% | ? | ? | 16µM*
Oc1c(C=Nc2ccccc2Cl)[nH]c2ccccc12 | -1% | 10% | ? | ? | 40µM*
COc1ccc(/C=C/C(=O)c2cc3c(cc2N)OCO3)cc1 | -6% | 3% | 16µM*[quencher] | -2% | 2.8µM*
SMILES | TR SRC2 fluor cs | TRb-SRC2 inh | Tau fluor cs | Tau fibril FP | Tau ThT inhib
COc1ccc(NC(=S)Nc2ccc(OCc3ccccc3)cc2)c(OC)c1 | 2% | -15% | 14µM*[quencher] | ? | ?
Cc1cc(C)c2c(=O)n(CC(=O)NCCCN3CCOCC3)sc2n1 | 3% | -4% | -21% | 16µM* | 10µM*
COc1ccc(-c2ccnc3c2c(=O)n(C)c(=O)n3C)cc1OC | 3% | -5% | 2% | 6% | -7%
c1ccc2nc(-c3ccc4c(c3)OCO4)ccc2c1 | -1% | -2% | -7% | 2% | ?
CC(=O)Nc1cccc(-c2nnc(SCC(=O)c3cc([N+](=O)[O-])ccc3Br)o2)c1 | -13% | 11% | 14µM*[quencher] | -19% | ?
COC(=O)N=Nc1c(O)[nH]c2ccc(Br)cc12 | 0% | -4% | -2% | 5% | ?
Cc1[nH]c2ccccc2c1/C=C/C(=O)c1ccccc1 | -4% | 4% | 18µM*[quencher] | 4% | ?
O=C1/C(=C/Nc2cccc([N+](=O)[O-])c2)CCc2ccccc21 | -2% | -16% | ? | 9% | 14µM*
Cc1ccccc1CSc1ncc(CO)n1Cc1ccc(F)cc1 | 1% | -8% | -14% | -1% | -6%
Cc1ccc(Cl)cc1N1CCN(C(=O)CCC(=O)Nc2ccc3nc(N4CCC(C)CC4)cc(C)c3c2)CC1 | 7% | -1% | ? | 5% | ?
Cc1cc(C)n2nc(/C(C#N)=C/c3ccccn3)c(C#N)c2n1 | -6% | 5% | ? | ? | 22µM*
CSc1ccc(-c2nc3cnccn3c2Nc2ccc3c(c2)OCO3)cc1 | -4% | 1% | ? | ? | ?
O=C(Nc1ccc(N2CCN(c3ccc(F)cc3)CC2)c(C(=O)O)c1)c1ccccc1F | 2% | -2% | 3% | 5% | -11%
COc1ccc(OCC2c3cc(OC)c(OC)cc3CCN2C(=O)COc2ccc(Cl)cc2Cl)cc1 (stereo unspecified) | 1% | 7% | -16% | -2% | -4%
COC(=O)c1ccc(N2CCC(c3cc(-c4ccc(OC)cc4)n[nH]3)CC2)c([N+](=O)[O-])c1 | 0% | -12% | ? | ? | 3.5µM*
COC(=O)c1cnc(N2CCN(c3ccc(OC)cc3)CC2)c2ccccc12 | 1% | -11% | ? | -5% | 11µM*
N#CC(C#N)=C1C=CC=CN1/C(=C\c1ccco1)C(=O)c1ccc(Cl)cc1 | -10% | 12% | ? | 28µM* | 22µM*
CNc1ncncc1-c1ccccc1OC | -2% | -2% | 6% | 1% | 11%
